# From PubChem BioAssay (NCI)
# About 79,000 compounds went through this panel and 15% of them were active in at least one assay; those are over-represented in the sample as a whole. Unmarked numbers belong to inactive results. Active and inactive are the calls of the source. No stated cut-off is given here; in the data, active means growth inhibition above about 70%; inactive means the rest.
# How the values were obtained:
# [1] = NCI Yeast Anticancer Drug Screen. Data for the rad50 strain (AID 155);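 further: 0% = growth of vehicle-only cultures of the same strain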; conditions: S. cerevisiae rad50 strain growth inhibition; at 50.0 µM; active compounds read high
# Method in brief: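 Inhibition values express reduced yeast growth in compound-treated cultures relative to vehicle-treated controls.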
# [2] = NCI Yeast Anticancer Drug Screen. Data for the mec2-1 strain (AID 157); conditions: S. cerevisiae mec2-1 strain, at 50.0 µM, active compounds read high
# Method in brief: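 Yeast mec2-1 mutant treated with compound. Readout: growth inhibition vs vehicle controls.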
# [3] = NCI Yeast Anticancer Drug Screen. Data for the sgs1 mgt1 strain (AID 161);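 further: 0% = growth of cultures given vehicle only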; conditions: S. cerevisiae sgs1 mgt1 strain, at 50.0 µM, active compounds read high
# Method in brief: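 Inhibition of yeast growth, normalised to vehicle-treated controls, is reported for a strain bearing genetic alterations in DNA damage repair.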
# [4] = NCI Yeast Anticancer Drug Screen. Data for the cln2 rad14 strain (AID 165);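 further: 0% = growth equal to vehicle treated cultures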; conditions: S. cerevisiae cln2 rad14 strain, at 50.0 µM, active compounds read high
# Method in brief: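 cln2 rad14 yeast strain; compound exposure; growth inhibition read vs vehicle controls.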
# [5] = NCI Yeast Anticancer Drug Screen. Data for the bub3 strain (AID 167); conditions: S. cerevisiae bub3 mutant strain, at 50.0 µM, active compounds read high
# Method in brief: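 Steps: expose the mutant yeast strain to compound; grow alongside vehicle-treated cultures; measure growth; express inhibition against the vehicle cultures.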
# [6] = NCI Yeast Anticancer Drug Screen. Data for the mlh1 rad18 strain (AID 175); conditions: S. cerevisiae mlh1 rad18 strain growth inhibition; at 50.0 µM; active compounds read high
# Method in brief: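 Yeast w/ defined DNA-repair lesions; compound exposure; growth vs vehicle controls → % inhibition.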
Compound,growth inhibition [1],growth inhibition [2],growth inhibition [3],growth inhibition [4],growth inhibition [5],growth inhibition [6]
CNC(=O)c1cccnc1,-5.35%,-26%,-20.6%,6.7%,-12.2%,-8.35%
Cc1ccc(NC(=O)/C(Cc2cc(=O)oc3cc(O)ccc23)=N\NC(C)(C)C)cc1C,-3.95%,-10.3%,-21.9%,-33.9%,-17.9%,-3.5%
CC1=CC(=O)c2ccc(C)cc2C1=O,-8.9%,-24.4%,-6.9%,-18.9%,-0.4%,5.85%
O=C1NC(N/N=C\c2ccccc2)=N/C1=C/c1ccc(Cl)cc1,22.6%,0.75%,11.7%,17.8%,16.7%,-1.85%
CCCCCC(O)(CCCCC)CCCCCCCCC1=C(O)c2ccccc2C(=O)C1=O,-17.7%,-18.6%,-0.15%,5.75%,1%,-79.2%
COc1ccc2cc(CN3CCC(C4CCNCC4)CC3)ccc2c1,15.6%,-4.8%,1.55%,14.7%,20.8%,86% (active)
CC1C2(C)OC(=N)C(C#N)(C(c3cccc([N+](=O)[O-])c3)O2)C1(C#N)C#N (configuration not stated),8.15%,1.55%,-13.6%,0.15%,-10.4%,-9.1%
COC(=O)C(=O)C(C(=O)C(=O)Nc1nc2ccc(C)cc2s1)c1nc2ccc([N+](=O)[O-])cc2[nH]c1=O (configuration not stated),56.1%,15.4%,22.1%,-30.6%,26.1%,20.2%
O=C(O)c1cc(C(=O)O)cc([N+](=O)[O-])c1,-3.75%,-5.9%,4.75%,0.25%,8.3%,7.35%
Cc1coc2c1C(OC(=O)C(C)C)C1(C)C(C)CCC(O)C1C2=O (configuration not stated),9.2%,-6.4%,31.5%,10.7%,-1.3%,-37.1%
CC1=C(/C=C/C(C)=C/C=C/C(C)=C/C(=O)Nc2ccc(O)cc2)C(C)(C)CCC1,-28.4%,1.05%,-2.3%,6.45%,12.2%,-13.2%
COc1ccc2c(=O)c(-c3cc4c(cc3OC)OCO4)coc2c1,-26.5%,-30.9%,-11.3%,-3.1%,-33.5%,-56.4%
C[C@@H]1C[C@](O)([C@@H](C)Cl)C(=O)O[C@@H]2CCN3CC=C(COC(=O)[C@]1(C)O)[C@H]23,-14.2%,-16.1%,-7.95%,-11.1%,5.7%,-30.6%
COC(=O)/C=C\C(C#N)(C#N)N=Cc1ccsc1,67.9%,75.5% (active),79.8% (active),29.6%,74% (active),87.6% (active)
CCC(C)C1(O)OC2CC3(C)OC(=CC3=O)/C(C)=C\C3OC(=O)C1(C)C32 (configuration not stated),7.65%,-31.2%,37.5%,6.4%,-20.1%,-35.9%
N#Cc1n[nH]n(-c2ccccc2)c1=O,-26.3%,-10.8%,17.3%,-11.7%,-21%,-13.7%
Cc1ccc(NC(=O)/C(=N\NC(N)=O)c2c(O)c3ccccc3[nH]c2=O)cc1,1.45%,4.6%,-10.5%,7.85%,-3.05%,-33%
COc1c(O)ccc(C2=Cc3ccc(O)cc3OC2)c1OC,80.2% (active),91.5% (active),88.2% (active),88.3% (active),88.7% (active),-25.6%
CC1CC(C(=O)OC2OC(COC3OC(CO)C(OC4OC(C)C(O)C(O)C4O)C(O)C3O)C(O)C(O)C2O)C2CCC3(C)C(=CCC4(C)C3CCC3C(C)(CO)C(O)C(O)CC34C)C2C1C (configuration not stated),60.1%,68.1%,72.8% (active),26.8%,77.8% (active),24.4%
CCn1c2c(c3ccccc3c1=O)C(=O)c1ccccc1-2,12%,3.9%,16.8%,12.8%,-3.85%,-49.4%

Compound,growth inhibition [1],growth inhibition [2],growth inhibition [3],growth inhibition [4],growth inhibition [5],growth inhibition [6]
CC1(C)Oc2ccc3c(=O)cc(-c4ccc(F)cc4)oc3c2C1C(=O)O (configuration not stated),-2.3%,-16.6%,-12.2%,-9.1%,8.1%,-28.8%
COC(=O)/C(=N\NC(=S)NN)C(C(=O)OC)C(=O)C(=O)Nc1cccc(C(F)(F)F)c1 (configuration not stated),0.3%,1.4%,8.9%,5.6%,-9.25%,24.1%
COc1cc([C@H]2OC[C@H]3[C@@H]2CO[C@@H]3c2cc(OC)c3c(c2)OCO3)cc(OC)c1OC,17.1%,-2.25%,1.25%,21.7%,39%,-80.7%
COC(=O)C(Cc1nc2ccccc2[nH]c1=O)C(=O)C(=O)Nc1cc(C(F)(F)F)ccc1Cl (configuration not stated),5.3%,-18.5%,19.4%,4.65%,2.4%,11.4%
CC(=O)C(/C=N/C(N)=O)=C(/C)O,5.4%,-7.5%,3.75%,2.75%,-2.3%,2.55%
OCc1ccccc1OC1OC(CO)C(O)C(O)C1O (configuration not stated),18.5%,2.6%,16.4%,-0.45%,21.6%,-50.9%
Cc1ccc2c(/C=C/c3ccc(N(C)C)cc3)ccc(C(C)C)cc1-2,-5.4%,-41.3%,19.1%,1.75%,,-53.2%
COc1ccc(CC2C(=O)NC(=O)NC2=O)cc1OCc1ccccc1,14.7%,-1.75%,-14.1%,-10%,-17.4%,-44.6%
COC(=O)c1cc(C#N)[nH]c1-c1ccsc1,-27.4%,-8%,-10.8%,6.4%,-3.4%,6.9%
COC(=O)C(=O)C(C(=O)C(=O)Nc1ccc(Cl)c(Cl)c1)c1nc2ccc(C(=O)c3ccccc3)cc2[nH]c1=O (configuration not stated),6.8%,-9.65%,-15.1%,5.95%,-3.05%,4.95%
CC1OC(Oc2c(-c3cc(O)c(O)c(O)c3)oc3cc(O)cc(O)c3c2=O)C(O)C(O)C1O (configuration not stated),-14.2%,-16.8%,-8%,9.75%,,-13.6%
COc1ccc2c(c1)N(C(C)=O)CN1C(=O)CCC21 (configuration not stated),-10.4%,1.25%,-1.25%,21.8%,6.85%,-66%
COc1ccccc1-c1n[nH]c(-c2ccccc2O)n1,31.7%,-24.1%,27.8%,-10.7%,22.9%,-54.1%
CC1=C2NCN(C)N=C2C(C#N)(C#N)C1(C#N)C#N,24%,35.4%,-15.3%,2.25%,-12.2%,-13.1%
CCN(CC)C(=O)c1cccnc1,0.8%,-46.9%,-33%,14.2%,-20.4%,18.6%
COc1ccc2nc(N/N=C/c3ccc(C)s3)cc(C)c2c1,22.3%,-1.75%,15.6%,24.4%,0.7%,24.6%
O=C(O)COc1cc(-c2ccccc2F)nc2cc3c(cc12)OCO3,34.1%,22.5%,15.9%,7.9%,-3.15%,-18.1%
O=C(O)CCCC(=O)Nn1c(Cc2ccc(Cl)cc2)n[nH]c1=O,7.75%,-13.1%,34.5%,-6.3%,-7.15%,-1.85%
CCC/C(Cl)=N/OC(=O)Nc1cccc(F)c1,-2.75%,-6.9%,90.8% (active),16.6%,45%,41.5%
